From PubChem BioAssay AID488890 (Southern Research Specialized Biocontainment Screening …, 2010)
In all, about 320,000 compounds went through this assay and about 1,300 (0.41%) were called active. About 3% were inconclusive and are not listed. How the calls were made is not given here. Not all results are given here. Results with a measured potency or affinity are listed apart.

Test: growth inhibition of non-replicating M. tuberculosis (AID 488890);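 further: plate controls were DMSO cells for no effect and high antibiotic wells for full effect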
Conditions: Mycobacterium tuberculosis non-replicating, at 25 µM, stronger effect = higher value

With O=C(Nc1nnc(S(=O)(=O)N2CCCC2)s1)c1cccc([N+](=O)[O-])c1 as the compound, how does the inhibition read?
The inhibition was 43.7%.

With NC(=O)c1ccc[n+](Cc2ccccc2)c1 as the compound, how does the inhibition read?
The inhibition was -8.91%.

With CC(C)(C)C1CCC(C(=O)Nc2ccccc2)CC1 (configuration not stated) as the compound, how does the inhibition read?
Its inhibition is 77.8%.

Which inhibition does the source give for CCN1CCCC1CNC(=S)Nc1ccc(C(C)=O)cc1 (configuration not stated) here?
The inhibition was 16.8%.

With COc1cc(/C=C2\N=C(C)OC2=O)cc(OC)c1OC as the compound, how does the inhibition read?
The inhibition was -3.11%.

For COc1cc(/C=C2\SC(c3ccc(C)cc3)=NC2=O)cc(OC)c1OC, which inhibition is on record?
The inhibition was 16.6%.

Which inhibition does the source give for CCCC1CC(C)(C(=O)CSc2n[nH]c(-c3ccccc3)n2)OC1=O (configuration not stated) here?
The inhibition was -9.58%.

With CCOc1nc2ccccc2cc1/C=C/C(=O)O as the compound, how does the inhibition read?
Its inhibition is 16.5%.

Which inhibition does the source give for Cc1ccc(N2C(=O)CC(N3CCSCC3)C2=O)c(C)c1 (configuration not stated) here?
The inhibition was 66.2%.

Which inhibition does the source give for O=C1CC(N2CCSCC2)C(=O)N1c1ccccc1 (configuration not stated) here?
The inhibition was 17.6%.

Which inhibition does the source give for COc1ccc(C(=O)O/N=C(/c2cccs2)C(C)(C)C)cc1 here?
Its inhibition is 35.7%.

Which inhibition does the source give for COc1ccc(-c2nnc(NC(=O)Cc3ccccc3)s2)c(OC)c1 here?
The inhibition was 6.43%.

Which inhibition does the source give for O=C(Nc1nncs1)c1cc2c(s1)CCC2 here?
The inhibition was 2%.

Which inhibition does the source give for Cc1cccc(Nc2nc(-c3ccc(F)cc3)cs2)n1 here?
The inhibition was 18.9%.

Which inhibition does the source give for Cc1cccc(Nc2nc(-c3cccs3)cs2)n1 here?
The inhibition was 3.92%.

With O=C(Nc1nc(-c2ccccc2)cs1)c1ccco1 as the compound, how does the inhibition read?
The inhibition was 11.8%.

Which inhibition does the source give for O=C(CCS(=O)(=O)c1ccccc1)Nc1nc(-c2cccs2)cs1 here?
Its inhibition is 75.7%.

With COc1ccc(CCNc2nc(-c3cccnc3)cs2)cc1OC as the compound, how does the inhibition read?
The inhibition was -6.11%.

With O=C(Nc1nc(-c2ccncc2)cs1)c1ccco1 as the compound, how does the inhibition read?
The inhibition was -9.61%.

For COc1ccc(CCNc2nc(-c3ccncc3)cs2)cc1OC, which inhibition is on record?
Its inhibition is 15.7%.

With O=C(CCS(=O)(=O)c1ccccc1)Nc1nc(-c2ccc(F)cc2)cs1 as the compound, how does the inhibition read?
The inhibition was 0.28%.

Which inhibition does the source give for O=C1CC(/C=C/c2ccc([N+](=O)[O-])cc2)=Nc2ccccc2N1 here?
The inhibition was 30.3%.

For Cc1ccc(C)c(N2N=C(C(=O)O)CCC2=O)c1, which inhibition is on record?
Its inhibition is -0.55%.

With Cc1cc(N2CCN(c3ccccc3)CC2)n2nnnc2n1 as the compound, how does the inhibition read?
Its inhibition is -6.03%.

With O=C(c1nc2ccccn2c1CNCCCn1nnc2ccccc21)N1CCOCC1 as the compound, how does the inhibition read?
The inhibition was -59.9%.

Which inhibition does the source give for O=C(CSc1nnc(-c2ccncc2)o1)Nc1ccccc1Cl here?
Its inhibition is -10.3%.

For Cc1cc(C)cc(N(CCC#N)C(=O)CSc2ncnc3sccc23)c1, which inhibition is on record?
Its inhibition is 7.69%.

With Cc1ccc(C(=O)N[C@H](C(=O)N2CCN(c3ccccc3F)CC2)C(C)C)cc1 as the compound, how does the inhibition read?
Its inhibition is 9.21%.

For COc1ccc2cc(C(=O)C3CCCN(C(=O)c4snnc4C)C3)ccc2c1 (configuration not stated), which inhibition is on record?
The inhibition was 16.9%.

Which inhibition does the source give for O=C(O)c1ccc2noc(-c3ccccc3)c2c1 here?
The inhibition was 26.3%.

Which inhibition does the source give for COc1ccc(CNC(=O)CN(C(=O)CCC(=O)Nc2ccccn2)c2ccccc2OC)cc1 here?
The inhibition was 10.4%.

Which inhibition does the source give for c1ccc(Nc2nc(-c3ccncc3)cs2)cc1 here?
The inhibition was 0.69%.

Which inhibition does the source give for c1ccc(-c2csc(Nc3cccnc3)n2)nc1 here?
The inhibition was 24.5%.

Which inhibition does the source give for CC(C)(C)[C@H](N)C(=O)N[C@H]1CCC2C3CC=C4C[C@@H](O)CC[C@]4(C)C3CC[C@@]21C (some centres not stated) here?
Its inhibition is 67.1%.

For COC(=O)c1cc(C(=O)c2cc(Cl)ccc2O)coc1=N, which inhibition is on record?
The inhibition was 36%.

Which inhibition does the source give for CC(C)OC(=O)c1cc(C(=O)c2cc(Br)ccc2O)coc1=N here?
Its inhibition is 76.9%.

With O=C(Cc1ccccc1)Nc1nnc(-c2ccco2)o1 as the compound, how does the inhibition read?
Its inhibition is -4.54%.

With Cc1ccccc1C(=O)Nc1nnc(-c2ccco2)s1 as the compound, how does the inhibition read?
Its inhibition is -20.8%.

Which inhibition does the source give for COc1cc(OC)cc(-c2nnc(NC(=O)CCS(=O)(=O)c3ccccc3)o2)c1 here?
Its inhibition is 78.9%.

Which inhibition does the source give for CC(=O)Nc1nnc(-c2ccco2)o1 here?
Its inhibition is 4.52%.

For CCCCN(C(=O)CSCC(=O)Nc1ccc(OC)cc1)c1c(N)n(Cc2ccccc2)c(=O)[nH]c1=O, which inhibition is on record?
The inhibition was 33%.

For Cc1ccc[n+](CC(=O)Nc2nc3ccccc3s2)c1, which inhibition is on record?
Its inhibition is 2.08%.

Which inhibition does the source give for CN(C(=O)CN1CC=C(c2ccccc2)CC1)c1c(N)n(Cc2ccccc2)c(=O)[nH]c1=O here?
Its inhibition is 8.33%.

With CN(C(=O)COC(=O)Cc1c(Cl)cccc1Cl)C1CCS(=O)(=O)C1 (configuration not stated) as the compound, how does the inhibition read?
Its inhibition is -4.22%.

For CCCCCC(=O)Nc1ccc2ccccc2c1, which inhibition is on record?
Its inhibition is 58.5%.

Which inhibition does the source give for CCC(=O)Nc1ccc2ccccc2c1 here?
The inhibition was 14.1%.

With CCCCn1c(N)c(N(Cc2ccccc2OC)C(=O)c2ccc(N3CCCC3=O)cc2)c(=O)[nH]c1=O as the compound, how does the inhibition read?
Its inhibition is 18.9%.

Which inhibition does the source give for N#CCSc1ncccc1-c1nc2ccccc2[nH]1 here?
The inhibition was -0.28%.

With COc1ccc(Nc2ccccc2C(=O)O)cc1 as the compound, how does the inhibition read?
The inhibition was 3.87%.

With c1ccc(Nc2ccccc2)cc1 as the compound, how does the inhibition read?
The inhibition was 6.24%.

Which inhibition does the source give for Cc1ccc(Nc2ccccc2)cc1 here?
The inhibition was 1.99%.

With COc1ccc(Nc2cccccc2=O)cc1 as the compound, how does the inhibition read?
Its inhibition is 3.01%.

With Nc1cccc(Nc2ccccc2)c1 as the compound, how does the inhibition read?
Its inhibition is 2.41%.

For Cc1ccc(Nc2cccccc2=O)cc1, which inhibition is on record?
The inhibition was 16.8%.

With c1ccc(Nc2cccc3c(Nc4ccccc4)cccc23)cc1 as the compound, how does the inhibition read?
The inhibition was 42.5%.

For Nc1ccccc1Nc1cccc(C(F)(F)F)c1, which inhibition is on record?
Its inhibition is 47%.

With Cn1nc(C(=O)NNC(=O)c2cccc(Cl)c2)ccc1=O as the compound, how does the inhibition read?
Its inhibition is 1.12%.

With O=S(=O)(NC1=NCCCCC1)c1cc(F)ccc1F as the compound, how does the inhibition read?
Its inhibition is -1.39%.

With CC1(C)Oc2ccc(C(=O)N/N=C/c3ccc(O)cc3)cc2NC1=O as the compound, how does the inhibition read?
Its inhibition is 4.72%.

For CC(Sc1n[nH]c(N)n1)C(=O)Nc1cccc2ccccc12 (configuration not stated), which inhibition is on record?
The inhibition was 11%.

With Cc1nn(-c2ccccc2)c(C)c1/C=N/NC(=O)c1cc(-c2cccs2)[nH]n1 as the compound, how does the inhibition read?
The inhibition was 47.5%.

Which inhibition does the source give for O=C(Nc1cccc(Br)c1)c1ccc2nc(N3C(=O)CCC3=O)sc2c1 here?
Its inhibition is 3.99%.

For Nc1c(C(=O)c2ccccc2)sc(Nc2ccccc2)c1S(=O)(=O)c1ccccc1, which inhibition is on record?
The inhibition was 12.2%.

With COCCCC1CCN(C(=O)C2CCC(=O)N(C3CCCC3)C2)CC1 (configuration not stated) as the compound, how does the inhibition read?
The inhibition was -6.84%.

For CCNc1nc(=S)nc(NC(C)C)[nH]1, which inhibition is on record?
Its inhibition is -23%.

For CC(=O)Nc1ccc(C(=O)OCc2ccc(F)cc2Cl)cc1, which inhibition is on record?
The inhibition was 50%.

With COc1ccc(NC(=O)/C(C#N)=C/c2c(C)nn(-c3ccc(F)cc3)c2Cl)cc1OC as the compound, how does the inhibition read?
The inhibition was 9.54%.

Which inhibition does the source give for CCN(CC)S(=O)(=O)c1ccc(N2CC(C(=O)NCCc3ccc(Cl)cc3)CC2=O)cc1 (configuration not stated) here?
Its inhibition is 28.6%.

With O=C(N/N=C/c1ccccc1)c1c(O)c2ccccc2[nH]c1=O as the compound, how does the inhibition read?
Its inhibition is 58.7%.

For O=C(N/N=C/c1ccc(F)cc1)c1c(O)c2ccccc2[nH]c1=O, which inhibition is on record?
The inhibition was 25.9%.

For Cc1ccc(NC(=S)N(CCCN2CCOCC2)Cc2cccnc2)cc1C, which inhibition is on record?
The inhibition was -0.2%.

For CSCCC(NC(=O)OCc1ccccc1)C(=O)O (configuration not stated), which inhibition is on record?
Its inhibition is -8.32%.

With Cc1ccc(SCC(=O)c2cc(C)c(O)c(C)c2)cc1 as the compound, how does the inhibition read?
The inhibition was 0.12%.

Which inhibition does the source give for Nc1ccc(O)c2c(=O)cc(-c3ccccc3Cl)oc12 here?
The inhibition was -0.68%.

With O=c1cc(-c2ccccc2Cl)oc2cccc(O)c12 as the compound, how does the inhibition read?
Its inhibition is -8.34%.

With O=c1cc(-c2ccccc2Cl)oc2c(Br)ccc(O)c12 as the compound, how does the inhibition read?
Its inhibition is -2.73%.

For Nc1ccc2oc(-c3ccccc3Cl)cc(=O)c2c1O, which inhibition is on record?
Its inhibition is -0.76%.
